Structures can show the parent of a compound that is named as a salt. Among all 1,500 compounds or so, about 30 (2%) showed activity. For the sample, actives were picked, then their nearest neighbours and some compounds at random. A number with no mark means an inactive call.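 The calls were made as follows: active = robust z-score below -2; a few such results were not called.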
system: optoTopBP1 Flp-In 293 T-REx (HEK293) cells; assay: light-induced TopBP1 condensate (nuclear foci) count, plate-normalised robust z-score vs non-control wells; higher = more TopBP1 condensates (negative = condensation inhibitor), active = hit call of the paper; conditions: 10 µM; incubation time 2 h

Compound	light-induced TopBP1 condensate (z-score)
C#C[C@]1(O)CC[C@H]2[C@@H]3CCC4=CCCC[C@@H]4[C@H]3CC[C@@]21C [Lynestrenol]	1.39
Cc1cccn2c(=O)c(-c3nnn[nH]3)cnc12 [Pemirolast potassium]	0.448
OCCN1CCN(CCCN2c3ccccc3C=Cc3ccccc32)CC1 [Opipramol dihydrochloride]	-0.102
CN(c1nccc(=O)[nH]1)C1CCN(c2nc3ccccc3n2Cc2ccc(F)cc2)CC1 [Mizolastine]	-0.786
CC(C)=CCOc1ccc(/C=C/C(=O)c2ccc(OCC=C(C)C)cc2OCC(=O)O)cc1 [Sofalcone]	0.373
O=C(c1cc(O)c(O)c(O)c1)c1ccc(O)c(O)c1O [Exifone]	0.683
Nc1ccn([C@H]2CC[C@@H](CO)O2)c(=O)n1 [Zalcitabine]	0.161
CC(C)Nc1cccnc1N1CCN(C(=O)c2cc3cc(NS(C)(=O)=O)ccc3[nH]2)CC1 [Delavirdine]	0.915
CC[N+](C)(CC)CCOC(=O)C1c2ccccc2Oc2ccccc21 [Methantheline bromide]	0.691
CC(C)CN(C[C@@H](O)[C@H](Cc1ccccc1)NC(=O)O[C@H]1CCOC1)S(=O)(=O)c1ccc(N)cc1 [Amprenavir]	1.18
CO[C@@H]1[C@@H](O[C@@H]2O[C@H](C)[C@@H](O[C@H]3C[C@@](C)(O)[C@@H](O)[C@H](C)O3)[C@H](N(C)C)[C@H]2O)[C@@H](CC=O)C[C@@H](C)[C@@H](O[C@H]2CC[C@H](N(C)C)[C@@H](C)O2)/C=C/C=C/C[C@@H](C)OC(=O)C[C@H]1OC(C)=O [Acetyl spiramycin]	-0.0623
CCC[C@@H]1C[C@@H](C(=O)N[C@@H]([C@H]2O[C@H](SC)[C@H](O)[C@@H](O)[C@H]2O)[C@H](C)Cl)N(C)C1 [Clindamycin hydrochloride]	0.556
NC[C@@H]1O[C@@H](O[C@H]2[C@H](O)[C@@H](O[C@H]3O[C@H](CO)[C@@H](O)[C@H](N)[C@H]3O)[C@H](N)C[C@@H]2N)[C@@H](O)[C@H](O)[C@H]1O [Kanamycin A sulfate]	0.0568
CCC1(c2ccccc2)NC(=O)N(C)C1=O (configuration not stated) [Mephenytoin]	0.477
CC(NCCC(c1ccccc1)c1ccccc1)c1ccccc1 (configuration not stated) [Fendiline hydrochloride]	-2.06 (active)
O=C1CN2Cc3c(ccc(Cl)c3Cl)N=C2N1 [Anagrelide]	-0.566
CC(C)(CO)C(O)C(=O)NCCCO (configuration not stated) [Panthenol (D)]	0.585
CC/C=C(\C(=O)N[C@@H]1C(=O)N2C(C(=O)OCOC(=O)C(C)(C)C)=C(COC(N)=O)CS[C@H]12)c1csc(N)n1 [Cefcapene pivoxil hydrochloride]	-0.782
CC[C@@]1(O)C(=O)OCc2c1cc1n(c2=O)Cc2cc3c(CN(C)C)c(O)ccc3nc2-1 [Topotecan]	-2.31 (active)
N#Cc1cc(NC(=O)C(=O)O)c(Cl)c(NC(=O)C(=O)O)c1 [Lodoxamide]	0.686
Oc1c(I)cc(Cl)c2cccnc12 [Clioquinol]	-0.446
CCOC(=O)c1c(N)sc2c1CCN(Cc1ccccc1)C2 [Tinoridine hydrochloride]	0.308
Clc1ccc(C(Cn2ccnc2)OCc2csc3c(Cl)cccc23)c(Cl)c1 (configuration not stated) [Sertaconazole nitrate]	0.206
CNC(=O)c1c(I)c(C(=O)NCC(=O)Nc2c(I)c(C(=O)O)c(I)c(C(=O)NCCO)c2I)c(I)c(N(C)C(C)=O)c1I [Ioxaglic acid]	1.43

Compound	light-induced TopBP1 condensate (z-score)
CCCCCCCCCCCCCCCC[N+](C)(C)CCN(Cc1ccc(OC)cc1)c1ncccn1 [Thonzonium bromide]	-2.49 (active)
COC(=O)Nc1nc2cc([S+]([O-])c3ccccc3)ccc2[nH]1 (configuration not stated) [Oxfendazol]	0.733
CC(=O)Oc1cccc2c1C(=O)c1c(OC(C)=O)cc(C(=O)O)cc1C2=O [Diacerein]	-1.09
CN1CCC(=C2c3ccccc3Sc3ccccc32)CC1 [Pimethixene maleate]	-1.21
CC(C)(C)C(O)/C=C/c1ccc2c(c1)OCO2 (configuration not stated) [Stiripentol]	1.26
COc1cc(C(=O)NC2CCCNC2)cc(OC)c1OC (configuration not stated) [Troxipide]	-0.997
CO[C@@]12[C@H](COC(N)=O)C3=C(C(=O)C(C)=C(N)C3=O)N1C[C@@H]1N[C@@H]12 [Mitomycin C]	-0.867
COc1cc(/C=C/C(=O)N2CCN(CC(=O)N3CCCC3)CC2)cc(OC)c1OC [Cinepazide maleate]	-0.187
CC(NN)c1ccccc1 (configuration not stated) [Mebanazine]	0.298
CCOC(=O)C1=C(COCCN)NC(C)=C(C(=O)OC)C1c1ccccc1Cl (configuration not stated) [Amlodipine]	-1.57
O=C(Cn1c(=O)sc2ccc(Cl)cc21)N1CCN(CCO)CC1 [Tiaramide Hydrochloride]	0.609
Cc1nc2ccccc2n1Cc1ccc(Cl)cc1 [Chlormidazole]	-0.19
CC1(C)S[C@@H]2[C@H](NC(=O)C(c3ccccc3)S(=O)(=O)O)C(=O)N2[C@H]1C(=O)O (some centres not stated) [Sulbenicillin sodium salt]	0.523
CCc1oc2ccccc2c1C(=O)c1ccc(O)cc1 [Benzarone]	1.57
COC(=O)C1=C(C)NC(C)=C(C(=O)O[C@H]2CCN(Cc3ccccc3)C2)[C@H]1c1cccc([N+](=O)[O-])c1 [Barnidipine Hydrochloride]	-1.06
C[C@H](NCc1ccc(OCc2cccc(F)c2)cc1)C(N)=O [Safinamide]	-0.127
OC(c1cc(C(F)(F)F)nc2c(C(F)(F)F)cccc12)C1CCCCN1 (configuration not stated) [Mefloquine hydrochloride]	-1.69
CC(C)[C@H](N)C(=O)OCC(CO)OCn1cnc2c(=O)nc(N)[nH]c21 (some centres not stated) [Valganciclovir hydrochloride]	0.111
CN1C(=O)OC(C)(C)C1=O [Trimethadione]	0.285
CCCCC(CC)CNC(=N)NC(=N)NCCCCCCNC(=N)NC(=N)NCC(CC)CCCC (configuration not stated) [Alexidine dihydrochloride]	-0.446
N[C@@H](CCC(=O)N[C@@H](CS)C(=O)NCC(=O)O)C(=O)O [Glutathione]	1.35
CC(C)(C)C(=O)OCOC(=O)[C@@H]1N2C(=O)[C@@H](/N=C/N3CCCCCC3)[C@H]2SC1(C)C [Pivmecillinam hydrochloride]	0.64
CCc1ccc(C(=O)C(C)CN2CCCCC2)cc1 (configuration not stated) [Eperisone HCl]	1.18
